What was measured:
Assay in all cases: DAPPL (digital affinity profiling via proximity ligation, sequencing); 10 mM Tris-HCl pH 7.5, 50 mM NaCl, 1 mM DTT, 4% glycerol, room temperature, 30 min; GST-TFs on glutathione beads, 16-mer random dsDNA library, 0.1% formaldehyde crosslink after washing; high values mean tight binding
Conditions in all cases: protein: recombinant; tags: N-terminal GST; dsDNA, one strand shown
FLI1 = target: T1, FLI1 (Homo sapiens, UniProt Q01543 1-452)
T1 sequence: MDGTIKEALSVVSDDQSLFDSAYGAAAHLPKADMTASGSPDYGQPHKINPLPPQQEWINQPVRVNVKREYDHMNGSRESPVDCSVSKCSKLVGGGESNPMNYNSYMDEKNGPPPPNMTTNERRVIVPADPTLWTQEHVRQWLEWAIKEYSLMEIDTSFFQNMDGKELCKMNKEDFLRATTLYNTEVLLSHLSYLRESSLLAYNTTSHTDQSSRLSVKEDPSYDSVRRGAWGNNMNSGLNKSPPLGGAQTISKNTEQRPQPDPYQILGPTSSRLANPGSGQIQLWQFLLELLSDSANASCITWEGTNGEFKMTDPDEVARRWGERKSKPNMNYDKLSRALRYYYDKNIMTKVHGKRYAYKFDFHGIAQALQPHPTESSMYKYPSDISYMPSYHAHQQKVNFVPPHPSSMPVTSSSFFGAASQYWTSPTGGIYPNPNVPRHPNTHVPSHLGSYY
Summary of the method: (§1)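 Human transcription factors carrying a GST fusion were produced in yeast, bound to glutathione beads, tagged with DNA barcodes and pooled together with a tag-only sample. Each pool was held with 200 nmole of a random double-stranded 16-mer DNA library in Tris/NaCl/DTT/glycerol buffer for 30 min at room temperature, then washed, crosslinked in 0.1% formaldehyde, proximity-ligated with BsaI/T4 ligase (1 h, 37 °C), PCR-amplified and sequenced on an Illumina NextSeq500. Binding signal is the read frequency of each hexamer for a given factor divided by its frequency in the tag-only sample.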

ELF1 = ELF1 (Homo sapiens, UniProt P32519 1-619)
Summary of the method: as §1

EHF = target: T2, EHF (Homo sapiens, UniProt Q9NZC4 1-300)
T2 sequence: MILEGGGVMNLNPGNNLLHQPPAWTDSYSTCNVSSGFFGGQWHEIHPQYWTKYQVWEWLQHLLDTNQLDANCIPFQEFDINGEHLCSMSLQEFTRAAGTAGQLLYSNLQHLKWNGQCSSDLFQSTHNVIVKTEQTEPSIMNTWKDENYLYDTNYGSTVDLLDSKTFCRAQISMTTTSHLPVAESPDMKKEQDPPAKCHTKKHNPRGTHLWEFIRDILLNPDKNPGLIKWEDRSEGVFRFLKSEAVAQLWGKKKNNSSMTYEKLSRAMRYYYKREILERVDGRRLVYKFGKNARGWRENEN
Summary of the method: as §1

ELK3 = target: T3, ELK3 (Homo sapiens, UniProt P41970 1-407)
T3 sequence: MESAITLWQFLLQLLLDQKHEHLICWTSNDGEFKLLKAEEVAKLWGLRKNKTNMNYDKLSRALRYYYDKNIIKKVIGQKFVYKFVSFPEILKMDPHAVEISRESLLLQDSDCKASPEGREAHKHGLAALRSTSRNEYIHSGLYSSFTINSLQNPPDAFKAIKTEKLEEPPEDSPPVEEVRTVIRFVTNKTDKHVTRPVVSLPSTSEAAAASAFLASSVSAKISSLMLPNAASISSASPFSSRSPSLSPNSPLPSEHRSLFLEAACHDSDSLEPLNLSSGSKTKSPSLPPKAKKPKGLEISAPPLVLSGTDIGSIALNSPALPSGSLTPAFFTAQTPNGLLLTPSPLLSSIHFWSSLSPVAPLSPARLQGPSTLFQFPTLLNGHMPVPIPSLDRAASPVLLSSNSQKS
Summary of the method: as §1

SPIC = target: T4, SPIC (Homo sapiens, UniProt Q8N5J4 1-248)
T4 sequence: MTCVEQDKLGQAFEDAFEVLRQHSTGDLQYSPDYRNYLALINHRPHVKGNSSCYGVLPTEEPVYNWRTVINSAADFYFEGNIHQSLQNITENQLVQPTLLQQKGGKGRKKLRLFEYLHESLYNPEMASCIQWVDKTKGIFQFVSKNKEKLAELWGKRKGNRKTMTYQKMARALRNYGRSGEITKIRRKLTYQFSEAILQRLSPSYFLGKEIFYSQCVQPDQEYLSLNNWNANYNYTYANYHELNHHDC
Summary of the method: as §1

ELF4 = ELF4 (Homo sapiens, UniProt Q99607 1-663)
Summary of the method: as §1

ETV2 = target: T5, ETV2 (Homo sapiens, UniProt O00321 1-342)
T5 sequence: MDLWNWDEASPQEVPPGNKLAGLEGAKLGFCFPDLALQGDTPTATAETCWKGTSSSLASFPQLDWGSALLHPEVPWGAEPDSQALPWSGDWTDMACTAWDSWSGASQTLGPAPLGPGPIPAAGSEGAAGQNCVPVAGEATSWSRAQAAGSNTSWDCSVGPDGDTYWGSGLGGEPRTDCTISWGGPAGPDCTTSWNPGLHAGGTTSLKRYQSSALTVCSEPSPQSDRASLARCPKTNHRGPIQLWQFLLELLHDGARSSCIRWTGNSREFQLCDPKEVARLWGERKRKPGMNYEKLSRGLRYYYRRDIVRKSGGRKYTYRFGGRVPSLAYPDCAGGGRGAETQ
Summary of the method: as §1

ELF3 = target: T6, ELF3 (Homo sapiens, UniProt P78545 1-371)
T6 sequence: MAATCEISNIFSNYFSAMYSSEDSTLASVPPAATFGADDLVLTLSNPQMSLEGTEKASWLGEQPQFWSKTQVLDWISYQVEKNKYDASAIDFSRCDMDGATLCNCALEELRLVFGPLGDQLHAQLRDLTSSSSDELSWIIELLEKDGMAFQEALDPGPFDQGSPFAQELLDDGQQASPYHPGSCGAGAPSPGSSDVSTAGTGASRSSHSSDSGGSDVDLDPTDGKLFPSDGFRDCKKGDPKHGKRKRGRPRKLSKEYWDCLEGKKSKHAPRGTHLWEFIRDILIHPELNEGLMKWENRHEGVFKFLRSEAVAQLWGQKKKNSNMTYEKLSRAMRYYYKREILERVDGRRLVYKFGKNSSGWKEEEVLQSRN
Summary of the method: as §1

ETV1 = ETV1 (Homo sapiens, UniProt P50549 1-477)
Summary of the method: as §1

ERF = target: T7, ERF (Homo sapiens, UniProt P50548 1-548)
T7 sequence: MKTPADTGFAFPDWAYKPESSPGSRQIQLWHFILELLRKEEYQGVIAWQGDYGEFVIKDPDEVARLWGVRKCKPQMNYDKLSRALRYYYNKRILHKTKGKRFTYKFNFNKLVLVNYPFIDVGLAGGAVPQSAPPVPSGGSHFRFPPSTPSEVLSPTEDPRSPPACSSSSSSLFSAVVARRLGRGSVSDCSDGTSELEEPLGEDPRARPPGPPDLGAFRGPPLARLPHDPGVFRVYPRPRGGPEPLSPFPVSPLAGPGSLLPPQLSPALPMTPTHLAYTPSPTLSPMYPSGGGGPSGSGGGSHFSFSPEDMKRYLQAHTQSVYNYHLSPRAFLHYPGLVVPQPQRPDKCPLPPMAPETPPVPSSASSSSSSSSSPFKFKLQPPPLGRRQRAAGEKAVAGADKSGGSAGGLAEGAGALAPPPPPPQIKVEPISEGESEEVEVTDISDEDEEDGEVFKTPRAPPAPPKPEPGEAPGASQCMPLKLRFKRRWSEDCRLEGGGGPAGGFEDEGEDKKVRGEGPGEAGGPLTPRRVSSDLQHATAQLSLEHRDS
Summary of the method: as §1

ETV7 = target: T8, ETV7 (Homo sapiens, UniProt Q9Y603 1-341)
T8 sequence: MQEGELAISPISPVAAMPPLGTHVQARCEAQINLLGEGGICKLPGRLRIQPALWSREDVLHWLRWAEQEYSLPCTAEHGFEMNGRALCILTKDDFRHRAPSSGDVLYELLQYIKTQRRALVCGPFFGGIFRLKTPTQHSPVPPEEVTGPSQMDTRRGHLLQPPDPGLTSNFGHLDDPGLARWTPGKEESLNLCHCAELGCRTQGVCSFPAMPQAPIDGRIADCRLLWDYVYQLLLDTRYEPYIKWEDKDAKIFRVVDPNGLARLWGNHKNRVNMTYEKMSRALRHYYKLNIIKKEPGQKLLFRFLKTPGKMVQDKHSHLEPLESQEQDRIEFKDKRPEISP
Summary of the method: as §1

ETV3 = target: T9, ETV3 (Homo sapiens, UniProt P41162-2 1-143)
T9 sequence: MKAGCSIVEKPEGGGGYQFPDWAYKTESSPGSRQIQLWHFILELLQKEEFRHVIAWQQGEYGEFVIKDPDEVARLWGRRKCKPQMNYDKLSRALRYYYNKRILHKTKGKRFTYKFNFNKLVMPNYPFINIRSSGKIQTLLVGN
Summary of the method: as §1

SPI1 = SPI1 (Homo sapiens, UniProt P17947 1-270)
Summary of the method: as §1

FEV = target: T10, FEV (Homo sapiens, UniProt Q99581 1-238)
T10 sequence: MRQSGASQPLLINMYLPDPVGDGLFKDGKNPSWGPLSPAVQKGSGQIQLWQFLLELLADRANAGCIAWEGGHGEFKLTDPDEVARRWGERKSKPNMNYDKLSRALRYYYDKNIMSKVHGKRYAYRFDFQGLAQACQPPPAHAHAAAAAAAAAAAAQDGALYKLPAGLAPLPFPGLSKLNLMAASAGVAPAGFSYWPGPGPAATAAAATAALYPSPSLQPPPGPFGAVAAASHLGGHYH
Summary of the method: as §1

ELK4 = target: T11, ELK4 (Homo sapiens, UniProt P28324-2 1-405)
T11 sequence: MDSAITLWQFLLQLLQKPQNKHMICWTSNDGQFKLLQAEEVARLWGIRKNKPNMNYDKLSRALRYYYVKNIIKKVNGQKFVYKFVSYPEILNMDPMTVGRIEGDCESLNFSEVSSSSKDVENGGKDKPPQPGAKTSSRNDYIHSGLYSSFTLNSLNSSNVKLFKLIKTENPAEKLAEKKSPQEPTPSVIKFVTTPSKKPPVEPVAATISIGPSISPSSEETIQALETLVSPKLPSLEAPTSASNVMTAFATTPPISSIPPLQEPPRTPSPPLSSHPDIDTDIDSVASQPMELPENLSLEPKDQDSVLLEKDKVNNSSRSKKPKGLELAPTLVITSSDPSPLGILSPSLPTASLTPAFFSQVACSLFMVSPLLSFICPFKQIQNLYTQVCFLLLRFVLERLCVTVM
Summary of the method: as §1

ETV6 = ETV6 (Homo sapiens, UniProt P41212 1-452)
Summary of the method: as §1

Sequence of ELF4 (Q99607 whole entry): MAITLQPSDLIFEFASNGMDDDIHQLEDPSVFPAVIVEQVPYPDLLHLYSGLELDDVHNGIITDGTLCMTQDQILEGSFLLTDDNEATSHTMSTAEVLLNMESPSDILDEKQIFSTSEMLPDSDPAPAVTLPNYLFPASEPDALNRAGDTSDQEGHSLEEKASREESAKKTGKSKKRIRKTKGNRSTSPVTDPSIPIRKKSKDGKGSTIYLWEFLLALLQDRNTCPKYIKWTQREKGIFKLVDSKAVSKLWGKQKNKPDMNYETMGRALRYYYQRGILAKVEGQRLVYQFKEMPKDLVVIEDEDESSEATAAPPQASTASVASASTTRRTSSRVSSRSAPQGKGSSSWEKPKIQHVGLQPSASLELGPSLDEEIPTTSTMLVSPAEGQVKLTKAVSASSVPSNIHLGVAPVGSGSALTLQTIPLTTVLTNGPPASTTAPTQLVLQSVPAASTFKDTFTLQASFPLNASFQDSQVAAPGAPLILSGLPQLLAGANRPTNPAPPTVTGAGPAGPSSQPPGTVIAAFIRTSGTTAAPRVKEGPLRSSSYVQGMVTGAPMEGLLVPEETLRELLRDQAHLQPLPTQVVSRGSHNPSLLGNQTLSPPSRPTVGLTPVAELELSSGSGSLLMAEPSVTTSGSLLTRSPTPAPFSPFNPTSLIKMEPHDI
Sequence of ELF1 (P32519 whole entry): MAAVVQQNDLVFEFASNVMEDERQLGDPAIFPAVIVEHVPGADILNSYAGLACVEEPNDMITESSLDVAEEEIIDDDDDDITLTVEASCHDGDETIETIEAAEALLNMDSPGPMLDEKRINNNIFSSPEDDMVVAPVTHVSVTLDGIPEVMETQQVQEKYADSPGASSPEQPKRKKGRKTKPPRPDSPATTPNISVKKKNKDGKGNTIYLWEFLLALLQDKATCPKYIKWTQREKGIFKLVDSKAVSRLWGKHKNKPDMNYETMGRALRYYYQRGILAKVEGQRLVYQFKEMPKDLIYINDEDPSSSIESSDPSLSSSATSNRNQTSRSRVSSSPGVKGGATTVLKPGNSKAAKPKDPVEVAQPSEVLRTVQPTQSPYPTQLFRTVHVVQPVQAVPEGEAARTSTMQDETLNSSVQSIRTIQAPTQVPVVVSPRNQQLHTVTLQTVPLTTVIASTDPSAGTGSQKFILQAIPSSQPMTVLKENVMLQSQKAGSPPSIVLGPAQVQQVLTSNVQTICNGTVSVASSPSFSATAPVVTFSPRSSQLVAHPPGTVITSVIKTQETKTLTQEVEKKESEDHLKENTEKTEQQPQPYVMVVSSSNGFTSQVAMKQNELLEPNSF
Sequence of ETV6 (P41212 whole entry): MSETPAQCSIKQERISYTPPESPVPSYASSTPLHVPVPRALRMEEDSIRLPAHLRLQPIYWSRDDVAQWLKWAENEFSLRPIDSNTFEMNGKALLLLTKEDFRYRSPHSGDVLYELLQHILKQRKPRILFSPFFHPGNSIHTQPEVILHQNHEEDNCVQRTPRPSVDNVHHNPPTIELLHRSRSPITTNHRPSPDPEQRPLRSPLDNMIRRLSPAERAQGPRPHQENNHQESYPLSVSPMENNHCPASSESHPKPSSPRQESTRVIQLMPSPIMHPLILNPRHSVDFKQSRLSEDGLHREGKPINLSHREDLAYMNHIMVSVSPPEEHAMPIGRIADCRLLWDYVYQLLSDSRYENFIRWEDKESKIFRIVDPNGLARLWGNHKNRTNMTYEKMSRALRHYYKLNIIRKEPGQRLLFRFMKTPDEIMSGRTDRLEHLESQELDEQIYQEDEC
Sequence of ETV1 (P50549 whole entry): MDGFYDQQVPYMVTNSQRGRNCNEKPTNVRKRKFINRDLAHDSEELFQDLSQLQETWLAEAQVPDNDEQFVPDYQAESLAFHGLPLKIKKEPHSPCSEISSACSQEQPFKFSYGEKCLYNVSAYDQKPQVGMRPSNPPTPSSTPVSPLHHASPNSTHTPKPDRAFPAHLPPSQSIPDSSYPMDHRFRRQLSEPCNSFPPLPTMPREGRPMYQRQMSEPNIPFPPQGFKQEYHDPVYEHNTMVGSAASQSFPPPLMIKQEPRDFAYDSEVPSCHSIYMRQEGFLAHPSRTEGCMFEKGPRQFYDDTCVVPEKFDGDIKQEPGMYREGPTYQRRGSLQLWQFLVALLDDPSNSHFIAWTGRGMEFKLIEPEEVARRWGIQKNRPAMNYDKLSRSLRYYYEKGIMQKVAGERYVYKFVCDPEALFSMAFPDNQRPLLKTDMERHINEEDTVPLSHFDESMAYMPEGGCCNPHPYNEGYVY

Sequence	binding signal (FLI1)	binding signal (ELF1)	binding signal (EHF)	binding signal (ELK3)	binding signal (SPIC)	binding signal (ELF4)	binding signal (ETV2)	binding signal (ELF3)	binding signal (ETV1)	binding signal (ERF)	binding signal (ETV7)	binding signal (ETV3)	binding signal (SPI1)	binding signal (FEV)	binding signal (ELK4)	binding signal (ETV6)
ACTCGG	1.07 fold enrichment (6-mer frequency, TF over GST control)	1.07 fold enrichment (6-mer frequency, TF over GST control)	1.04 fold enrichment (6-mer frequency, TF over GST control)	1.06 fold enrichment (6-mer frequency, TF over GST control)	1.08 fold enrichment (6-mer frequency, TF over GST control)	1.02 fold enrichment (6-mer frequency, TF over GST control)	1.03 fold enrichment (6-mer frequency, TF over GST control)	1.03 fold enrichment (6-mer frequency, TF over GST control)	1.03 fold enrichment (6-mer frequency, TF over GST control)	1.04 fold enrichment (6-mer frequency, TF over GST control)	1.06 fold enrichment (6-mer frequency, TF over GST control)	1.04 fold enrichment (6-mer frequency, TF over GST control)	–	–	–	–
GTGGCA	1.05 fold enrichment (6-mer frequency, TF over GST control)	–	1.03 fold enrichment (6-mer frequency, TF over GST control)	1.04 fold enrichment (6-mer frequency, TF over GST control)	1.04 fold enrichment (6-mer frequency, TF over GST control)	–	1.07 fold enrichment (6-mer frequency, TF over GST control)	–	–	–	–	1 fold enrichment (6-mer frequency, TF over GST control)	1.04 fold enrichment (6-mer frequency, TF over GST control)	1.09 fold enrichment (6-mer frequency, TF over GST control)	1.04 fold enrichment (6-mer frequency, TF over GST control)	1.05 fold enrichment (6-mer frequency, TF over GST control)
